# Reference: PubChem BioAssay (NCATS)
# Entries with a potency or affinity are not part of this list. Unmarked numbers belong to inactive results. How the calls were made is not given here.
# Settings: Ebola virus entry assay, green fluorescence channel
# Further: 0% is about no effect.
row,Structure (SMILES),efficacy [%]
1,CC1CCc2c(N3CCC(O)CC3)c(F)cc3c(=O)c(C(=O)O)cn1c23 (stereo not drawn),-9.77
2,CC12CCC(CC1)C(C)(C)O2,14.6
3,CC1(C)O[C@@H]2C[C@H]3[C@@H]4CCC5=CC(=O)C=C[C@]5(C)[C@@H]4[C@@H](O)C[C@]3(C)[C@]2(C(=O)CO)O1,50.6
4,CNCC(O)c1ccc(O)c(O)c1 (stereo not drawn),44.4
5,O=C(c1ccccc1)c1ccccc1,10.2
6,CC(C(=O)O)c1cccc(Oc2ccccc2)c1 (stereo not drawn),18.1
7,O=c1c(C2CC(c3ccc(-c4ccc(Br)cc4)cc3)Cc3ccccc32)c(O)sc2ccccc12 (stereo not drawn),37.1
8,CN(C)C(=O)Oc1ccc[n+](C)c1,18
9,O=C(O)c1cc(-c2ccccc2)nc2ccccc12,-14.9
10,CC(C(=O)O)c1ccc(C(=O)c2ccccc2)s1 (stereo not drawn),-17.9
11,CN(C)CCOC(=O)COc1ccc(Cl)cc1,14.4
12,Cn1c([N+](=O)[O-])cnc1COC(N)=O,19.4
13,NC(=O)N[C@@H](CCC(=O)O)C(=O)O,-11.5
14,C[C@H]1O[C@@H](n2cc(F)c(=O)[nH]c2=O)[C@H](O)[C@@H]1O,-18.2
15,Cc1ccccc1C(=O)Nc1ccc(C(=O)N2CCCC(N(C)C)c3ccccc32)cc1 (stereo not drawn),11.8
16,COc1ccc(/C=N/NC(=O)c2ccncc2)cc1OC,14.8
17,Clc1cccc(SC2CCNCC2)n1,-16
18,Cc1coc2ccccc2c1=O,-25.1
